“And” between values parts separate entries of the source, which are not always exact repeats. Equal values may be shown once. Records with an inconclusive call do not appear. Where a call stands in place of a potency, no number is given. The source made the active and inactive calls. Calls come from the whole dose curve; as a rule, active = well fitted cell-killing curve with a large enough effect; inconclusive = small, poorly fitted or top-dose-only effect; inactive = no such curve, though single readings can be large or run the other way.
Potency is the fitted concentration of half-maximal effect.

A short description of the experiment: qHTS of pediatric cancer cell lines to identify multiple opportunities for drug repurposing: Primary screen for OHS-50 cells (AID 1347103). Note: nearly all actives have a fitted effect of over 40% in size. To be noted: OHS-50 osteosarcoma viability, CellTiter-Glo luminescence, 48 h; series mostly up to 57.3 µM. From the text: Drug repurposing or repositioning has been offered as a strategy for drug development in oncology programs. This approach has special potential for childhood cancers and other rare or orphan diseases, where the expected return on new drug development has been a disincentive to pharmaceuticals.
In this project we exploit the poly-pharmacology of drugs to discover new indications via phenotypic screening of a panel of 19 well-characterized cell lines derived from solid tumors seen in children and adolescents. The goal is to identify approved drugs with previously unrecognized anticancer properties that has the potential to reveal new mechanisms and biological processes involved in carcinogenesis or drug resistance. We employed a titration-based paradigm (quantitative high-throughput screening or qHTS), where all compounds were tested at multiple concentrations for their effect on cell viability. Concentration-response curves (CRCs) were derived directly from the primary screen, and both potency and efficacy values were used to identify compounds with robust bioactivity profiles. We screened the NIH Chemical Genomics Center (NCGC) Pharmaceutical Collection (NPC) and Mechanism Interrogation Plate (MIPE) small molecule collections of approved and investigational compounds against these cell lines; and measured metabolically active cells after 48 hours of compound treatment as a proxy for cell viability.
Assay Submitter: Nathalia J. Martinez, National Center for Advancing Translational Sciences, National Institutes of Health, Rockville, MD, USA; email: natalia.martinez@nih.gov
[1] Shen, M et al. Quantitative high-throughput phenotypic screening of pediatric cancer cell lines identifies multiple opportunities for drug repurposing. Oncotarget 2017 Dec 19;9(4):4758-4772. PMID 29435139.
The cells were obtained from University of North Carolina (UNC), Pediatric Preclinical Testing Program (PPT), and Coriell Institute (CI).
qHTS cell viability assay:
Cells were assayed in growth media at a density of 500-1,000 cells/well. Five microliters of cells were dispensed into 1,536-well, white, solid-bottom, TC-treated plates (Greiner Bio One) using a multidrop dispenser and incubated at 37 degrees C, 5% CO2, under a humidified atmosphere for 5 hours. Twenty-three nanoliters of compounds and controls (neutral control DMSO or positive control bortezomib at final concentration of 2.3 µM) were subsequently transferred by Kalypsys pintool. For primary screens, the MIPE collection was tested at 11-point dilutions (final concentrations range from 0.78 nM to 46 µM) and the NPC collection at 8-point dilutions (final concentrations range from 0.59 nM to 46 µM). Compounds tested in follow-up screens were assayed at 11-point dilutions. Cells were incubated for 48 hours, followed by addition of 3 µL of CellTiter-Glo (Promega). After a 15 min incubation at room temperature, samples were analyzed for luminescence intensity using a ViewLux High-throughput CCD imager equipped with clear filters.
A general note: qHTS replaces the single test concentration by a dilution series.
For `Cn1c(=O)c2c(ncn2C)n(C)c1=O`, the Potency entry was “inactive”.
`NCCCCCC(=O)O`: the Potency result was “inactive”.
As to `Clc1ccc2c(c1)C(N1CCNCC1)=Nc1ccccc1O2`, the Potency entry was “inactive”.
Under `CN(C)CCCN1c2ccccc2CCc2ccc(Cl)cc21` stands 13.7 µM (active) and 17.4 µM (active).
As for `CN(C)C(=O)C(CCN1CCC(O)(c2ccc(Cl)cc2)CC1)(c1ccccc1)c1ccccc1`, the Potency was 21.7 µM (active) and 19.5 µM (active).
With `O=C(Nc1ccc([N+](=O)[O-])cc1Cl)c1cc(Cl)ccc1O`, the Potency was 1.51 µM (active) and 863 nM (active).
Regarding `O=C(CCCN1CCC(O)(c2ccc(Cl)cc2)CC1)c1ccc(F)cc1`, the Potency entry is “inactive”.
For the compound `NC(=O)OCC(COC(N)=O)c1ccccc1`, the Potency entry was “inactive”.
With `Cn1ccc2cc3c(cc21)CCN3C(=O)Nc1cccnc1`, the Potency entry was “inactive”.
With `CC(C)NCC(O)COc1ccc(CCOCC2CC2)cc1` (stereo not given), the Potency entry was “inactive”.
With `CC(C)NCC(O)c1ccc(O)c(O)c1` (stereo not given) the entry was “inactive”.
As for `NCCc1cnc[nH]1`, the Potency entry was “inactive”.
For the compound `CC1(C)O[C@H]2CC(=O)OC[C@]23[C@H]2CC[C@@]4(C)[C@H](c5ccoc5)OC(=O)[C@H]5O[C@]54[C@]2(C)C(=O)C[C@@H]13`, the Potency entry is “inactive”.
With `CN1CCC(=C2c3ccccc3C=Cc3ccccc32)CC1`, the Potency is 13.8 µM (active) and 19.3 µM (active).
As to `CC(C)C(=O)Nc1ccc([N+](=O)[O-])c(C(F)(F)F)c1`, the Potency is 24.6 µM (active) and 432 nM (active).
As for `CC#C[C@]1(O)CC[C@H]2[C@@H]3CCC4=CC(=O)CCC4=C3[C@@H](c3ccc(N(C)C)cc3)C[C@@]21C`, the Potency was 7.69 µM (active).
With `Cn1c(=O)c2[nH]cnc2n(C)c1=O` the entry was “inactive”; with `NCCS(=O)(=O)O`, “inactive”.
Under `CC(=O)OCC(CCn1cnc2cnc(N)nc21)COC(C)=O` stands “inactive”; under `Nc1ccn([C@H]2CC[C@@H](CO)O2)c(=O)n1`, “inactive”.
With `Cc1ccc(C(=O)Nc2ccc(S(=O)(=O)O)c3cc(S(=O)(=O)O)cc(S(=O)(=O)O)c23)cc1NC(=O)c1cccc(NC(=O)Nc2cccc(C(=O)Nc3cc(C(=O)Nc4ccc(S(=O)(=O)O)c5cc(S(=O)(=O)O)cc(S(=O)(=O)O)c45)ccc3C)c2)c1` the entry was “inactive”.
`CC1COc2c(N3CCN(C)CC3)c(F)cc3c(=O)c(C(=O)O)cn1c23` (stereo not given): the Potency result was “inactive”.
As to `C[C@@H]1CC(=O)NN=C1c1ccc(NN=C(C#N)C#N)cc1`, the Potency was 21.7 µM (active).
For `OCCN1CCN(CCCN2c3ccccc3Sc3ccc(C(F)(F)F)cc32)CC1`, the Potency is 24.3 µM (active) and 27.6 µM (active).
With `O=C(c1ccc(F)cc1)C1CCN(CCn2c(=O)[nH]c3ccccc3c2=O)CC1` the entry was “inactive”; with `Cc1cnc(C(=O)NCCc2ccc(S(=O)(=O)NC(=O)NC3CCCCC3)cc2)cn1`, “inactive”.
With `COc1ccc(C2CNC(=O)C2)cc1OC1CCCC1` (stereo not given) the entry was “inactive”.
`Nc1c2c(nc3ccccc13)CCCC2`: the Potency entry was “inactive”.
Take `CCN1CCCC1CNC(=O)c1cc(S(=O)(=O)CC)c(N)cc1OC` (stereo not given): the Potency entry is “inactive”.
Regarding `CCOC(=O)Nc1ccc(NCc2ccc(F)cc2)nc1N`, the Potency result is “inactive”.
Consider `NC12CC3CC(CC(C3)C1)C2`, for which the Potency entry was “inactive”.
Turning to `COc1ccc(CCN(C)CCCC(C#N)(c2ccc(OC)c(OC)c2)C(C)C)cc1OC` (stereo not given), the Potency entry was “inactive”.
For the compound `CCCCc1oc2ccccc2c1C(=O)c1cc(I)c(OCCN(CC)CC)c(I)c1`, the Potency is 5.44 µM (active) and 11 µM (active).
Regarding `COc1cc2nc(N(C)CCCNC(=O)C3CCCO3)nc(N)c2cc1OC` (stereo not given), the Potency result was “inactive”.
With `O=C(c1ccc(OCCN2CCCCC2)cc1)c1c(-c2ccc(O)cc2)sc2cc(O)ccc12` the figure was 27.6 µM (active) and 24.3 µM (active); with `N[C@@H](Cc1c[nH]c2ccc(O)cc12)C(=O)O`, “inactive”.
Take `Nc1nnc(-c2cccc(Cl)c2Cl)c(N)n1`: the Potency result was “inactive”.
`CC(C)(Oc1ccc(C2CC2(Cl)Cl)cc1)C(=O)O` (stereo not given): the Potency result was “inactive”.
For the compound `CC(COc1ccccc1)N(CCCl)Cc1ccccc1` (stereo not given), the Potency was 24.3 µM (active).
With `COc1ccccc1OCC(O)CN1CCN(CC(=O)Nc2c(C)cccc2C)CC1` (stereo not given) the entry was “inactive”.

Values taken from PubChem BioAssay (NCATS).
